Screens from PubChem BioAssay.
H9c2 protect – modulators protecting cardiomyocytes from myocardial damage; H9c2 cardiomyocytes, H2O2 injury protection, ATPLite, 2 h; protection from H2O2 cell death, % at 20 µM; 360,000 tested, 0.63% active;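 active means compounds giving at least 50% protection of heart cells from peroxide-induced death in the single-dose screen, raw or plate-pattern-corrected value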;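 further: 0% = DMSO wells with peroxide and 100% = DMSO wells without peroxide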
V-ATPase pH – regulators of yeast V-ATPase proton transport | S. cerevisiae, pHLuorin cytosolic pH fluorescence | AID 504577 | response, % at 10 µM | 350,000 tested, 0.37% active; in the data active means response mostly above about 7.3%, no sharp cut-off; inactive means mostly below about 5.4%; further: actives read high
beta cell repl – induces beta-cell replication in MIN6 cells; MIN6 cells proliferation, ATPlite luminescence, 48 h; cells starved in 0.2% serum; 100% = growth in 10% serum; 330,000 tested, 0.29% active; proliferation, % at 10 µM;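 active means compounds whose signal lies at least 3.5 SD above the mean of all wells on their plate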;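 further: 0% = DMSO-treated cells in low-serum medium and 100% = 10% serum control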
HSV replic up – increases HSV replication in cells; HSV replication augmentation in cells, fold increase; maximum fold increase; 220,000 tested, 0.005% active; AID 1956; in the data active means maximum fold increase above about 1.5; tested in PC3 cells
Yeast superoxide – yeast age-related superoxide inhibition as caloric restriction mimetic; S. cerevisiae aged cells, superoxide DHE fluorescence; hits give low values; 330,000 tested, 0.18% active; superoxide response (% of plate mean), % at 10 µM;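 active means superoxide response under a set limit, about three screen SD below normal, cut at about 65% in these data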;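 further: yeast aged for seven days with compound at 30 °C before DHE staining; 100% = average MFI of all compound-treated wells on the plate with controls excluded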
pCIP destab – compounds decreasing mouse p/CIP protein stability | F442A p/CIP-EGFP cells, EGFP fluorescence, 16 h | decrease of EGFP signal, % at 10 µM | 290,000 tested, 0.01% active | AID 1984;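 active means EGFP signal decrease of at least 30% at 10 µM or well 3 SD below plate mean, unless failing retest; inactive means the rest, including hits failing retest or dose response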
* marks the source's active call; other numbers are inactive results; i = inactive; . = no result shown. In the library only some 1.4% were active in any assay of this set; here they are far more common.

SMILES | H9c2 protect | V-ATPase pH | beta cell repl | HSV replic up | Yeast superoxide | pCIP destab
CC(=O)OC[C@]12CC[C@H]3[C@@](C)(CC[C@H]4C(C)(C)CCC[C@]34C)[C@@H]1C[C@H](C1=CC(=O)O[C@@H]1OC(C)=O)O2 | . | . | -5 | . | 105 | .
CCOC(=O)c1ccc(NC(=O)CSc2nc(N3CCOCC3)nc(N3CCOCC3)n2)cc1 | -8 | -2 | 0 | . | 125 | -15
COc1cc(NCc2ccccc2)c2ncn(Cc3ccccc3)c2c1 | -11 | 14* | -6 | . | 140 | .
CC1CCCCC12NC(=O)N(CC(=O)N1CCN(c3ncccn3)CC1)C2=O (configuration not stated) | 7 | 9 | -4 | . | 78 | .
O=C(N/N=C/c1cccc(O)c1)c1ccc(COc2cccc3cccnc23)cc1 | -1 | -2 | 0 | i | 96 | 31
CC(OC(=O)Cn1[nH]c(=O)c2ccccc2c1=O)C(=O)NC1(C#N)CCCCC1 (configuration not stated) | 70* | 1 | -4 | . | 100 | .
C[C@@H]1CN([C@@H](C)CO)C(=O)c2cc(NC(=O)Nc3ccccc3)ccc2O[C@H]1CN(C)C(=O)Nc1cccc2ccccc12 | 90* | -1 | 0 | . | 88 | .
CCOC(=O)C1CCN(c2cc3c(cc2NC(=O)c2ccccc2)n(C)c(=O)n3C)CC1 | 66* | -3 | 0 | . | 112 | -14
CC(C)COP(=O)(OCC(C)C)C(Nc1ccccc1)c1ccc2c(c1)OCO2 (configuration not stated) | 67* | -4 | -4 | . | 96 | -5
O=C(Nc1ccccn1)C(F)(F)C(F)(F)C(F)(F)C(F)(F)C(=O)Nc1ccccn1 | -3 | -1 | 0 | i | 114 | -17
COc1ccc(/C=N/NC(=O)c2ccc(COc3cccc4cccnc34)cc2)cc1O | 45 | 0 | 0 | i | 104 | -9
Cc1ccc(N=Cc2cc(Cl)cc(Cl)c2O)nc1 | 65* | -7 | -1 | i | 110 | -2
Cc1cc(C(=O)COC(=O)/C=C/c2ccco2)c(C)n1C | 3 | -1 | -2 | . | 117 | .
CCn1c(O)c(/C=N/N=C2CCCCC2)c2cc(C3=NNC(=O)CC3)ccc21 | 54* | 1 | 0 | i | 102 | -2
O=C(CN1C(=O)NC2(CCOc3ccccc32)C1=O)c1ccc[nH]1 (configuration not stated) | -1 | 10 | 1 | . | 85 | .
O=C(O)c1cccc(Nc2c([N+](=O)[O-])c(=O)oc3ccccc23)c1 | 4 | -5 | -3 | i | 64* | 0
CCOC(=O)CSc1nc2sc(C)c(C)c2c(=O)[nH]1 | 52* | -2 | 4 | i | 93 | -18
CCc1ccc(N(CC(=O)NC2CCCC2)C(=O)CCC(=O)Nc2ccccn2)cc1 | 2 | 3 | 4 | . | 101 | -5
CCC1CCCCN1CCCNC(=O)c1csc2c1CCCCC2 (configuration not stated) | 0 | -2 | 1 | . | 110 | 3
COc1ccc(/C=N/NC(=O)c2nc(-c3ccccc3)n(-c3ccccc3)n2)c(O)c1 | 61* | 1 | 0 | i | 95 | -6
Cc1ccc(-c2nn3c(C)nnc3s2)cc1NC(=O)c1ccc(-c2ccc(Cl)cc2Cl)o1 | -20 | -1 | -5 | i | 97 | 4
O=C(CNC(=O)c1ccccc1F)N/N=C/c1cc(Br)ccc1OC(=O)/C=C/c1ccco1 | 57* | 1 | -6 | i | 79 | 1
CS(=O)(=O)N(CC(=O)Nc1ccccc1C(=O)N1CCOCC1)c1cccc(F)c1 | 3 | -1 | -4 | . | 95 | -7
COc1ccc(COC(=O)CNC(=O)C2CCCCC2)cc1F | -6 | 0 | -2 | . | 88 | .
COc1ccc2oc(C)c(C(=O)c3ccc([N+](=O)[O-])cc3)c2c1 | -6 | -3 | 0 | i | 86 | -8
SMILES | H9c2 protect | V-ATPase pH | beta cell repl | HSV replic up | Yeast superoxide | pCIP destab
CN(C)CCCNc1ccc(-c2nn(C)c(=O)c3ccccc23)cc1[N+](=O)[O-] | 18 | 0 | -5 | i | 109 | 1
Cc1ccc2nc(/C(C#N)=C\c3ccc([N+](=O)[O-])o3)[nH]c2c1 | -15 | 86* | -5 | . | 153 | -287
COc1ccc(N(CC(=O)Nc2ccccc2OC)S(=O)(=O)c2ccc(OC)c(OC)c2)cc1 | 15 | 4 | -4 | . | 99 | -10
O=C(NCc1ccco1)c1cnn2c(C(F)(F)F)cc(-c3cccs3)nc12 | 65* | -12 | 1 | i | 106 | -16
COc1cc(-c2nnc(SCC(=O)OC3CCCCC3)o2)cc(OC)c1OC | 3 | 6 | -4 | i | 112 | -9
O=C(NN=Cc1ccc(O)c(O)c1)c1ccccc1 | 28 | . | . | . | . | .
CCOC(=O)C1=c2s/c(=C\c3ccncc3)c(=O)n2C(N)=C(C(=O)OC)C1c1ccncc1 (configuration not stated) | 68* | -1 | -2 | i | 117 | 7
N#CCCN(CCC#N)S(=O)(=O)c1ccc(C(=O)Nc2nnc(C3=COCCO3)o2)cc1 | 7 | 4 | -2 | i | 88 | 8
Cc1cc(C)c(OC2(c3ccccc3)OC(=O)c3ccccc32)c(C)c1 (configuration not stated) | -9 | 19* | -6 | i | 80 | -11
O=S(=O)(c1ccc(Cl)cc1)c1cc(O)ccc1O | 56* | 1 | -2 | . | 113 | 9
Cc1n[nH]c(C)c1CCCCOc1ccccc1 | -14 | -2 | -1 | i | 87 | 7
COc1ccccc1OCCNC(=O)CN1C(=O)NC2(CCCC2)C1=O | 1 | 0 | 0 | . | . | .
O=C(Nc1nc2c(Br)cccc2s1)C1CC1 | -1 | -3 | 2 | . | 73 | -5
S=c1nc(-c2ccccn2)c(-c2ccccn2)n[nH]1 | -4 | . | . | . | . | .
CN(C)C(CNC(=O)c1cccc(NS(=O)(=O)c2ccc(Br)cc2)c1)c1ccco1 (configuration not stated) | -1 | 0 | -2 | . | 101 | .
CC(=O)NCCNc1nc2c(-c3cccc(C)c3)nnn2c2ccccc12 | 6 | -2 | 3 | . | 98 | -11
CCOc1ccc(NCc2cc3c(C(C)(C)C)nn(-c4ccccc4)c3[nH]c2=O)cc1 | 58* | -4 | -4 | i | 96 | -16
COc1ccc2c(c1)c1nnc(SCC(=O)N3C(C)CCCC3C)nc1n2C (configuration not stated) | 13 | -4 | -2 | i | 111 | -8
COC(=O)c1c(C(=O)OC)c(-c2cccc(F)c2)n2c1CS(=O)(=O)C2 | 1 | 1 | 0 | . | 105 | 7
O=C(N/N=C/c1cc([N+](=O)[O-])ccc1O)C1CCCCC1 | 52* | 1 | 7 | i | 97 | -12
CCN1CCN(C(=O)CCc2nnc3ccc(N4CCC5(CC4)OCCO5)nn23)CC1 | 1 | 4 | 0 | . | 97 | -9
O=C(CCn1nc(-c2ccccc2)c2ccccc2c1=O)N1CCN(c2ccccc2)CC1 | 53* | 0 | -3 | i | 98 | -6
CN(C(=O)COC(=O)c1nn(C)c(=O)c2ccccc12)c1c(N)n(Cc2ccccc2)c(=O)[nH]c1=O | -6 | -3 | -4 | . | 95 | .
